From PubChem BioAssay
A selection: hits, their analogues and other compounds. The true share with any hit is near 19%.
ELG1 DNA repair: blocks ELG1-dependent DNA repair in HEK293T cells; HEK293T ELG1-luciferase reporter, luminescence, 16 h; DNA damage induced by 5-fluorouridine; Potency, µM (titrated, usually from 46.1 µM), usual class: inhibitors; hit rate 2.3% among 330,000; AID 504467; further: nearly all actives have a fitted effect of over 55% in size
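Quantitative HTS, concentration-response format. 2,000 cells/well co-treated with 5-fluorouridine and compound, 16 hr in 5% CO2 at 37 °C; ONE-Glo luminescence read after 30 min.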
HT1080NT lethal: kills 2HG-producing HT-1080-NT fibrosarcoma cells. HT-1080-NT fibrosarcoma viability, CellTiter-Glo ATP luminescence, 48 h. Potency, µM (titrated, usually from 46.1 µM), actives largely listed as cytotoxic. hit rate 1.6% among 360,000. AID 686970;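 further: NT is the 2HG producing partner of a matched IDH1 knockdown line; nearly all actives have a fitted effect of over 55% in size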
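Fibrosarcoma NT cells, 750 per well in 5% FBS RPMI, were exposed to compound for 48 hours. Viability: CellTiter-Glo luminescence.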
HT1080 IDH1KD tx: toxicity to HT-1080 IDH1 knockdown cells (counter line); HT-1080 IDH1 knockdown viability, ATP luminescence, 48 h; Potency, µM (series often up to 46.1 µM), usual class: cytotoxic; hit rate 2% among 360,000; AID 686971
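% activity derives from luminescence (CellTiter-Glo), normalised to DMSO and no-cell wells. HT-1080-IDH1KD cells, 750/well, had 48 h compound exposure at 37 °C.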
DT40 TDP1 no CPT: qHTS for Inhibitors of human tyrosyl-DNA phosphodiesterase 1 (TDP1): qHTS in cells in absence of CPT. hit rate 15% among 420,000. Potency, µM (series often up to 46.2 µM), most hits filed as inhibitors. DT40 Tdp1-/- hTDP1 cells, no CPT, ATP luminescence, 48 h; further: nearly all actives have a fitted effect of over 55% in size
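Chicken DT40 Tdp1-/- cells complemented with human TDP1, screened without camptothecin (DMSO vehicle only), 400 cells/well. Compounds pin-transferred, cells incubated at 37 °C for at least 48 hr. Growth read as ATP-dependent luminescence (CellTiter-Glo, 30 min at RT).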
TDP1 cell CPT: growth inhibition of DT40 Tdp1-/-;hTDP1 cells with camptothecin (screen for TDP1 inhibitors); AID 686979; Potency, µM (series often up to 46.2 µM), actives largely listed as inhibitors; hit rate 12% among 420,000; chicken DT40 Tdp1-/-;hTDP1 cells + 20 nM CPT, ATP luminescence, 48 h; further: nearly all actives have a fitted effect of over 55% in size
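Chicken DT40 Tdp1-/- cells complemented with human TDP1, 400 cells/well, exposed to compounds plus 20 nM camptothecin for at least 48 h at 37 C; viability read as ATP content by CellTiter-Glo luminescence.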
IL1B secr inh: blocks inflammasome-driven IL-1 beta release; activity change, % at 57.5 µM; hit rate 4.7% among 360,000; THP-1 LPS/ATP IL-1B secretion, AlphaLISA, 16 h; stronger effect = lower value; in the data active means activity change below about -50%; inconclusive means mostly about -30% to -49%
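Secreted IL-1B measured by AlphaLISA bead assay after 16 h compound exposure of THP-1 cells; compounds (final up to 57.5 uM) added 1 h before LPS (250 ng/mL) and ATP (1.25 mM) stimulation; lower signal means less secretion.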
A number is an active result; i = inactive; ? = inconclusive; nt = no result given; [ ] = remark or other dose. Unless noted, the call rests on the fitted dose curve; in most records, active means well fitted curve in the direction sought with a large enough effect; inconclusive means small, poorly fitted or top-dose-only effect, or another doubt; inactive means no such curve, though single readings can be large; an effect the other way counts as inactive or inconclusive.

SMILES | ELG1 DNA repair | HT1080NT lethal | HT1080 IDH1KD tx | DT40 TDP1 no CPT | TDP1 cell CPT | IL1B secr inh
CCOC(=O)C1CCCN(c2cc(NCCCO)c([N+](=O)[O-])c3nonc23)C1 (centres undefined) | i | nt | nt | nt | nt | nt
CCOc1ccc(C(=O)Nc2ccc(N3CCN(C)CC3)cc2)cc1Br | ? | i | ? | 29µM | ? | -52
C=CCOc1ccc(CN(C)CC(=O)Nc2ccc3c(c2)CCC3)cc1 | i | i | i | ? | 23µM | i
COCc1cc(=O)n2[nH]c(C)c(-c3ccc(Cl)cc3)c2n1 | nt | i | ? | 16µM | 13µM | i
CCNC(=O)C1CCCN(C(=O)c2ccccc2)CC1 (centres undefined) | nt | ? | i | i | i | i
Cc1ccc(C2=CC(=O)C[C@H](c3ccc(F)cc3)C2)cc1 | i | i | i | ? | ? | i
CC(C)=CCC[C@H](C)C[C@@H]1Cc2[nH][nH]c(=O)c2[C@H](c2ccc(Cl)cc2)O1 | nt | i | i | ? | ? | i
O=C(CC1C(=O)N(c2ccc(Cl)cc2)C(=S)N1CCc1ccncc1)Nc1ccc(F)cc1 (centres undefined) | i | ? | ? | ? | ? | -63
Cc1ccc2nc(Nc3ccccc3)c(/C=N/O)c(=O)n2c1 | ? | i | i | 6.51µM | 2.59µM | ?
O=[N+]([O-])c1cccc(Cl)c1NCCNc1ncc(C(F)(F)F)cc1Cl | i | i | i | ? | ? | i
COc1ccc(C2Nc3ccccc3C(=O)N2Cc2ccccc2)cc1COc1ccccn1 (centres undefined) | ? | i | i | i | ? | i
COc1cccc(-c2cnc(C(O)c3ccc(Cl)cc3C)[nH]2)c1 (centres undefined) | nt | i | i | 16µM | 23µM | i
CC(C)(C)n1nnnc1C(c1ccccc1)N1CCCN(Cc2ccc(F)cc2)CC1 (centres undefined) | nt | i | i | ? | ? | i
Cc1ccc(C(=O)Nc2cccc(C(=O)NC3CCCCC3)c2)cc1 | nt | i | ? | ? | 23.1µM | i
Cc1cc(NC(=O)Cn2nc(-c3cccs3)ccc2=O)cc(C)c1Br | i | i | i | 29µM | 29µM | ?
CCNC(=O)COC(=O)c1cc(-c2ccco2)nc2ccccc12 | ? | i | i | ? | ? | i
Cc1ccc(C(=O)Nc2ccc3cn[nH]c3c2)cc1S(=O)(=O)N1CCCCC1 | ? | i | i | ? | i | i
O=C(Nc1ccc2c(c1)N(C1CCCC1)C(=O)c1ccccc1S2)c1ccc(F)cc1 | nt | nt | nt | ? | 23µM | nt
CC(=O)OCC(=O)[C@@]1(O)CC[C@H]2[C@@H]3CCC4=CC(=O)CC[C@]4(C)C3=CC[C@@]21C | nt | nt | nt | i | i | nt
c1ccc(CNc2nc(NCC3CC3)nc3cc(-c4ccccc4)sc23)cc1 | nt | 23µM | ? | 10µM | 9.2µM | -116
O=S(=O)(NCc1cn2ccsc2n1)c1ccc2c(c1)OCCO2 | i | i | i | 23µM | ? | i
Cc1cc(C(=O)COC(=O)c2ccc(O)cc2O)c(C)n1-c1ccc(OC(F)F)cc1 | i | i | i | 7.3µM | 21µM | i
Cc1ccc(C(=O)O)cc1S(=O)(=O)Nc1ccccc1C(=O)NC1CC1 | i | i | i | i | i | i
C=CCn1c(-c2ccc3ncccc3c2)n[nH]c1=S | i | i | i | ? | i | i
CCOC(=O)c1c(NC(=O)c2nn(CC)cc2Br)sc2c1CCCCC2 | ? | i | i[9.24 µM] | ? | 18µM | ?
COC(=O)c1ccc(NC(=S)NC(=O)c2c(Cl)cnn2C)cc1 | i | i | i | i | ? | i
CCN1CCCC1CNC(=O)c1cnn(-c2nccc(-c3ccccc3F)n2)c1C (centres undefined) | nt | nt | nt | i | i | nt
CCCN(CCC)C(=O)Cn1c(=O)n(-c2ccc(OC)cc2OC)c(=O)c2c3c(sc21)CCC3 | nt | nt | nt | ? | i | nt
CC(=O)Oc1ccccc1Cn1c(C)c(C(=O)N(C)Cc2ccc(F)cc2)sc1=O | nt | i | i | ? | ? | i
